According to PubChem BioAssay:

Each compound was assayed against Calmodulin-1 (Homo sapiens) (UniProt P0DP23) (assay: CALM1 binders on microarrays, EGTA buffer, profiling panel, biochemical, small-molecule microarray, Cy5-labelled CALM1 (AID 1111;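 note: labelled calmodulin applied in Tris saline Tween buffer holding calcium plus EGTA and DTT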)). Conditions: Cy5-CALM1 binding fluorescence, higher = more signal.
Compound `CCCC[C@@H]1C[C@H]1[C@@H](NC(=O)c1cccs1)c1ccc(-c2ccccc2)cc1` has a composite z-score of 0.362. `C=CCOC(=O)[C@H]1[C@@H]2C(=O)O[C@@H](c3ccccc3)[C@@H](c3ccccc3)N2[C@@H](c2ccc(OCCOC(=O)[C@@H]3C[C@@H]4C(=O)N[C@@H](CCCCNC(C)=O)C(=O)N4[C@@H]3c3ccc(O)cc3)cc2)[C@]12C(=O)Nc1ccccc12` showed a composite z-score of 1.72. With `CCCCCCc1nc(-c2ccc(OC)nc2)cc2c1[Si](C(C)C)(C(C)C)O[C@H]2c1ccccc1` the composite z-score was -0.0918. For `CC(C)C(CO)N1C(=O)[C@@H]2C3C(=O)OCCC/C=C\[C@H]3OC23C=CCN(CCN2CCOCC2)C(=O)[C@@H]13` (some centres undefined), the composite z-score was -0.799. Work on `C=C(COC)/C(=C/C[C@@H](OC(C)=O)c1ccc(OCCO)cc1)c1cnc2ccccc2c1` yielded a composite z-score of 0.263. In the case of `CN(C)CCCCCCNC(=O)[C@@H]1C[C@@H]2C(=O)N[C@@H](Cc3ccccc3)C(=O)N2[C@@H]1c1ccc(O)cc1`, the composite z-score is reported as -0.565. For `Cc1nc2cc(Br)ccc2c(=O)o1`, the composite z-score was 0.66. `COCCOC(=O)N1C(=O)[C@@]2(c3ccccc31)[C@H](c1ccc(O)cc1)N1[C@H](c3ccccc3)[C@H](c3ccccc3)OC(=O)[C@H]1[C@@H]2C(=O)Nc1nc2ccccc2s1` showed a composite z-score of 1.29. `COCC(=C=CC[C@@H](O)c1cccc(OCCO)c1)C[C@@H](O)c1ccccn1` showed a composite z-score of -0.301.

These compounds were tested against Calmodulin-1 (Homo sapiens) (UniProt P0DP23) (assay: calcium-bound CALM1 binders on microarrays, profiling panel, artefact control for SMM control-protein annotation, biochemical, small-molecule microarray, Cy5-labelled CALM1, plus calcium (AID 1112;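 note: score merges spot fluorescence with signal to noise from triplicate slides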)). Conditions: Cy5-CALM1 binding fluorescence, higher = more signal.
For `Cc1ccccc1C(O)C1C=CC2C(=O)N(c3ccccc3)C(=O)C2N1Nc1ccc(C(C)C)cc1` (centres undefined), the composite z-score was 0.618. `CCS[C@H]1[C@@H](C(=O)O)[C@H](c2ccc(C)cc2)N(S(=O)(=O)c2ccc(C)cc2)[C@@H]1CC` was tested, and the composite z-score was 0.0072. For `COc1cc(NN2C(C(O)c3ccco3)C=CC3C(=O)N(c4ccccc4)C(=O)C32)cc(OC)c1OC` (centres undefined), the composite z-score was -0.657. `CNS(=O)(=O)c1ccc(C)cc1` showed a composite z-score of -0.263. `O=C1N(Cc2ccccc2)c2ccccc2[C@@H]2OC(c3ccc(OCCCO)cc3)=N[C@]12CCS(=O)(=O)c1ccccc1` gave a composite z-score of 0.246. `COc1cc2c(cc1O)C(C1CC1)N(Cc1sc3ccccc3c1Cl)CC2` (centres undefined) showed a composite z-score of 0.469. `Oc1ccc2cc[n+](Cc3sc4ccccc4c3Cl)cc2c1` was tested, and the composite z-score was -0.683. In the case of `CC(C)N1C(=O)C[C@@](C(=O)NCC(F)(F)F)(c2ccc([N+](=O)[O-])cc2)[C@H]1c1ccc(CO)cc1`, the composite z-score is reported as -0.411. `COCCCNC(=O)[C@@]1(C)c2ccccc2C(=O)N(C(C)C)[C@H]1c1ccc(CO)cc1` gave a composite z-score of -0.574. `COCCOC(=O)N1C(=O)[C@@]2(c3cc(C#CCC(C(=O)OC)C(=O)OC)ccc31)[C@H](c1ccccc1OCCO)N1[C@H](c3ccccc3)[C@H](c3ccccc3)OC(=O)[C@H]1[C@@H]2C(=O)N1CCN(c2ncccn2)CC1` was tested, and the composite z-score was 1.18. With `CCOC(=O)[C@H]1C/C=C/C[C@H](C(=O)OCC)C(=O)O[C@H]2[C@@H](OC)O[C@H](CO)[C@@H](OC(=O)c3c(OC)cccc3OC)[C@@H]2OC1=O` the composite z-score was 0.208. For `C=C(COC)/C(=C/C[C@@H](OC(=O)c1ccncc1)c1ccc(CO)o1)c1cc(C(=O)OC)ccc1OC`, the composite z-score was -0.708. `CC(C)N1C(=O)c2ccccc2[C@](C)(C(=O)NCCN2CCOCC2)[C@@H]1c1ccc(CO)cc1` gave a composite z-score of 0.23. `COCCCNC(=O)[C@@H]1c2ccccc2C(=O)N(Cc2ccccc2Cl)[C@H]1c1ccc(CO)cc1` showed a composite z-score of -0.613. `CC(C)NC(=O)[C@@]1(c2ccc([N+](=O)[O-])cc2)CC(=O)N(C2CCCCC2)[C@@H]1c1ccc(CO)cc1I` gave a composite z-score of 0.272. Compound `C=C(CCCC)/C(=C/C[C@H](OC(C)=O)c1ccccc1OCCO)c1cc(C(=O)OC)ccc1OC` has a composite z-score of -0.803. For `COCCOC(=O)N1C(=O)[C@@]2(c3cc(C#Cc4ccc(OC)cc4)ccc31)[C@H](c1ccc(O)cc1)N1[C@H](c3ccccc3)[C@H](c3ccccc3)OC(=O)[C@H]1[C@@H]2C(=O)N1CCc2cc(OC)c(OC)cc2C1`, the composite z-score was 0.141. In the case of `O=C1C2C=CC(C(O)Cc3ccccc3)N(n3cnnc3)C2C(=O)N1Cc1ccccc1` (centres undefined), the composite z-score is reported as 0.471. For `C=CC[C@]1(C(=O)NCc2ccccc2)N=C(c2ccc(OCCCO)cc2)O[C@H]1c1ccccc1N=[N+]=[N-]`, the composite z-score was 0.901. Compound `CCOC(=O)C[C@H]1[C@H](OC(=O)c2ccc(C(=O)c3ccccc3)cc2)[C@@H](NC(=O)c2ccc3ccccc3n2)c2cc(OCCCO)ccc2N1C(=O)c1ccccc1` has a composite z-score of 0.202. Work on `CN(C)C(=O)[C@@]1(CCS(=O)(=O)c2ccccc2)COC(c2ccc(OCCCO)cc2)=N1` yielded a composite z-score of -0.429. Compound `COc1ccccc1CN1C(=O)c2ccccc2[C@@H](C(=O)NC2CC2)[C@@H]1c1ccc(CO)cc1` has a composite z-score of -0.779. Compound `COC(=O)[C@H](Cc1ccccc1)N[C@@H](/C=C/C1CC1)[C@H](O)Cc1ccccc1` has a composite z-score of -0.736. Work on `O=C1C2C=CC(C(O)c3cccc4ccccc34)N(Nc3ccccc3F)C2C(=O)N1c1ccccc1` (centres undefined) yielded a composite z-score of 0.895. `O=C(CS)NCCCCCCNC(=O)[C@@H]1C[C@@H]2C(=O)N[C@@H](Cc3ccccc3)C(=O)N2[C@@H]1c1cccc(OCCO)c1` was tested, and the composite z-score was 0.414. Compound `NC(=O)NCC#Cc1ccc2c(c1)[C@]1(C(=O)N2)[C@H](C(N)=O)[C@H]2C(=O)O[C@H](c3ccccc3)[C@H](c3ccccc3)N2[C@@H]1c1ccc(O)cc1` has a composite z-score of 0.562. In the case of `CCCC[C@@H]1C[C@H]1[C@@H](NC(=O)c1cccs1)c1ccc(-c2ccccc2)cc1`, the composite z-score is reported as 0.295. In the case of `C=CCOC(=O)[C@H]1[C@@H]2C(=O)O[C@@H](c3ccccc3)[C@@H](c3ccccc3)N2[C@@H](c2ccc(OCCOC(=O)[C@@H]3C[C@@H]4C(=O)N[C@@H](CCCCNC(C)=O)C(=O)N4[C@@H]3c3ccc(O)cc3)cc2)[C@]12C(=O)Nc1ccccc12`, the composite z-score is reported as 0.365. `CCCCCCc1nc(-c2ccc(OC)nc2)cc2c1[Si](C(C)C)(C(C)C)O[C@H]2c1ccccc1` was tested, and the composite z-score was 0.176. For `CC(C)C(CO)N1C(=O)[C@@H]2C3C(=O)OCCC/C=C\[C@H]3OC23C=CCN(CCN2CCOCC2)C(=O)[C@@H]13` (some centres undefined), the composite z-score was -0.386. In the case of `C=C(COC)/C(=C/C[C@@H](OC(C)=O)c1ccc(OCCO)cc1)c1cnc2ccccc2c1`, the composite z-score is reported as -0.731. Compound `CN(C)CCCCCCNC(=O)[C@@H]1C[C@@H]2C(=O)N[C@@H](Cc3ccccc3)C(=O)N2[C@@H]1c1ccc(O)cc1` has a composite z-score of -1.14. With `Cc1nc2cc(Br)ccc2c(=O)o1` the composite z-score was 0.202. `COCCOC(=O)N1C(=O)[C@@]2(c3ccccc31)[C@H](c1ccc(O)cc1)N1[C@H](c3ccccc3)[C@H](c3ccccc3)OC(=O)[C@H]1[C@@H]2C(=O)Nc1nc2ccccc2s1` showed a composite z-score of 0.501. `COCC(=C=CC[C@@H](O)c1cccc(OCCO)c1)C[C@@H](O)c1ccccn1` showed a composite z-score of -0.0023.
